Activity calls are given as the source filed them. Rule for the calls: active = hit-call score of the fitted dose curve at least 0.9, where 1 is the maximum; inactive = score below 0.9.
How the values were obtained:
[1] = read-out: TIMP metallopeptidase inhibitor 2 (TIMP2), TIMP2 (gene 7077); assay: BSK_KF3CT_TIMP2: BioMAP Diversity Plus: KF3CT Assay for TIMP metallopeptidase inhibitor 2 (TIMP2) Biomarker Activity (AID 2283071); settings: primary human keratinocytes with fibroblasts; actives raise or lower the signal
In short: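 TIMP-2 measured by ELISA at 24 h in human keratinocyte/fibroblast primary co-cultures exposed to chemicals. Both increases and decreases were fitted against DMSO. Parallel cultures were stained with SRB for total protein as an overt-cytotoxicity check.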

[2] = read-out: Transforming growth factor beta 1 (TGFb1), TGFB1 (gene 7040); assay: BSK_KF3CT_TGFb1: BioMAP Diversity Plus: KF3CT Assay for Transforming growth factor beta 1 (TGFb1) Biomarker Activity (AID 2283072); settings: primary human keratinocytes with fibroblasts; actives raise or lower the signal
In short: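 ELISA quantifies TGF-b1 at 24 h post-dose in a primary human skin co-culture of keratinocytes and fibroblasts, with gain or loss judged against DMSO. Parallel SRB total-protein staining flags overt cytotoxicity.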

[3] = read-out: C-C motif chemokine 2 (Homo sapiens) (UniProt P13500); assay: BSK_KF3CT_MCP1: BioMAP Diversity Plus: KF3CT Assay for Monocyte Chemoattractant Protein 1 (MCP1/CCL2) Biomarker Activity (AID 2283073); settings: primary human keratinocytes with fibroblasts; actives raise or lower the signal
In short: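 Human keratinocyte–foreskin fibroblast co-culture; MCP-1 measured by ELISA 24 h after dosing. Bidirectional fit vs DMSO; cytotoxicity tracked by SRB total protein in parallel cultures.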

[4] = read-out: Matrix Metallopeptidase 9 (MMP9), MMP9 (gene 4318); assay: BSK_KF3CT_MMP9: BioMAP Diversity Plus: KF3CT Assay for Matrix Metallopeptidase 9 (MMP9) Biomarker Activity (AID 2283074); settings: primary human keratinocytes with fibroblasts; actives raise or lower the signal;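 for AC50: MMP9 protein level quantified by ELISA in the co-culture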
In short: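 Values come from bidirectional fitting relative to DMSO of MMP-9 levels, which were measured by ELISA. Measurements were taken 24 h after chemical dosing of a keratinocyte and foreskin fibroblast co-culture.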

[5] = read-out: urokinase plasminogen activator (uPA), PLAU (gene 5328); assay: BSK_KF3CT_uPA: BioMAP Diversity Plus: KF3CT Assay for urokinase plasminogen activator (uPA) Biomarker Activity (AID 2283075); settings: primary human keratinocytes with fibroblasts; actives raise or lower the signal
In short: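 Values derive from bidirectional fitting against DMSO controls. Keratinocyte/foreskin fibroblast co-cultures received chemical; 24 h later uPA was detected by ELISA, with SRB total-protein staining in parallel wells for overt cytotoxicity.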

CD40, CD40 (gene 958) [6] = assay: BSK_LPS_CD40: BioMAP Diversity Plus: LPS Assay for CD40 Biomarker Activity (AID 2283076); settings: primary human HUVEC with PBMC; actives raise or lower the signal
In short: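 HUVEC plus PBMC co-culture stimulated with LPS; CD40 quantified by ELISA 24 h after compound dosing. Fitting was bidirectional relative to DMSO. SRB staining of parallel cultures flagged overt cytotoxicity.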

[7] = read-out: E-selectin (Homo sapiens) (UniProt P16581); assay: BSK_LPS_Eselectin: BioMAP Diversity Plus: LPS Assay for Eselectin Biomarker Activity (AID 2283077); settings: primary human HUVEC with PBMC; actives raise or lower the signal
In short: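 Human umbilical vein endothelial cells co-cultured with PBMC under LPS stimulation; cell-surface E-selectin measured by ELISA 24 h after dosing. Change in either direction versus DMSO, with SRB total-protein staining in parallel cultures for cytotoxicity.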

[8] = read-out: Interleukin-8 (IL8), CXCL8 (gene 3576); assay: BSK_LPS_IL8: BioMAP Diversity Plus: LPS Assay for Interleukin-8 (IL8) Biomarker Activity (AID 2283078); settings: primary human HUVEC with PBMC; actives raise or lower the signal
In short: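 Human umbilical vein endothelial cells co-cultured with PBMC, LPS-stimulated, exposed to compound for 24 h. IL-8 quantified by ELISA; fitted in both directions against DMSO, with SRB total-protein staining of parallel cultures for cytotoxicity.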

[9] = BSK_LPS_SRB: Viability Assessment in the BioMAP Diversity Plus: LPS Assay (AID 2283079); settings: primary human HUVEC with PBMC;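 note: total protein by sulforhodamine B absorbance as a cytotoxicity measure; measured one day after compound addition; fitted in both directions against DMSO so loss or gain of signal counts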
In short: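 Co-culture of human umbilical vein endothelial cells and PBMC, read 24 h after dosing. Total protein by 0.1% SRB staining after 10% TCA fixation, absorbance at 560 nm; bidirectional fit against DMSO.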

[10] = read-out: Interleukin-1 alpha (IL1a), IL1A (gene 3552); assay: BSK_LPS_IL1a: BioMAP Diversity Plus: LPS Assay for Interleukin-1 alpha (IL1a) Biomarker Activity (AID 2283080); settings: primary human HUVEC with PBMC; actives raise or lower the signal
In short: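 Human umbilical vein endothelial cells co-cultured with PBMC and stimulated with LPS; IL-1a measured by ELISA 24 h after dosing. Bidirectional fitting against DMSO; cytotoxicity checked by SRB staining in parallel cultures.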

[11] = read-out: Monocyte Chemoattractant Protein-1 (MCP1), CCL2 (gene 6347); assay: BSK_LPS_MCP1: BioMAP Diversity Plus: LPS Assay for Monocyte Chemoattractant Protein-1 (MCP1) Biomarker Activity (AID 2283081); settings: primary human HUVEC with PBMC; actives raise or lower the signal;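 for AC50: secreted MCP-1 protein quantified by ELISA in culture supernatant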
In short: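 Human umbilical vein endothelial cells co-cultured with PBMC, LPS-stimulated; secreted MCP-1 measured by ELISA 24 h after compound addition. Bidirectional curve fitting against DMSO baseline; SRB total-protein staining in parallel cultures for cytotoxicity.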

[12] = BSK_LPS_PGE2: BioMAP Diversity Plus: LPS Assay for Prostaglandin E2 (PGE2) Biomarker Activity (AID 2283082); settings: primary human HUVEC with PBMC; actives raise or lower the signal;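 for AC50: secreted prostaglandin E2 measured by ELISA in LPS-stimulated co-culture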
In short: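 PGE2 release measured by ELISA in an LPS-activated co-culture of human umbilical vein endothelial cells and peripheral blood mononuclear cells, read at 24 h post-dosing. DMSO served as baseline for bidirectional curve fitting.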

[13] = read-out: Macrophage colony-stimulating factor (MCSF), CSF1 (gene 1435); assay: BSK_LPS_MCSF: BioMAP Diversity Plus: LPS Assay for Macrophage colony-stimulating factor (MCSF) Biomarker Activity (AID 2283083); settings: primary human HUVEC with PBMC; actives raise or lower the signal
In short: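 HUVEC–PBMC co-culture, M-CSF measured by ELISA 24 h after chemical dosing. Fitted in both directions relative to DMSO as negative control; overt cytotoxicity assessed by SRB total-protein staining in parallel cultures.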

[14] = read-out: Tissue Factor, F3 (gene 2152); assay: BSK_LPS_TissueFactor: BioMAP Diversity Plus: LPS Assay for Tissue Factor Biomarker Activity (AID 2283084); settings: primary human HUVEC with PBMC; actives raise or lower the signal
In short: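 Human umbilical vein endothelial cells co-cultured with PBMC were dosed with compound. Cell-surface CD142 was measured by ELISA 24 h later. Activity was fitted bidirectionally against DMSO, with SRB total-protein staining in parallel cultures for cytotoxicity.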

[15] = read-out: Tumor necrosis factor (Homo sapiens) (UniProt P01375); assay: BSK_LPS_TNFa: BioMAP Diversity Plus: LPS Assay for Tumour Necrosis Factor alpha (TNFa) Biomarker Activity (AID 2283085); settings: primary human HUVEC with PBMC; actives raise or lower the signal;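 for AC50: TNFa protein level quantified by ELISA in the co-culture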
In short: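 TNFa was quantified by ELISA in LPS-activated co-cultures of human endothelial cells and PBMC, 24 h post-dosing. Both increases and decreases versus DMSO were fitted.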

[16] = read-out: Vascular cell adhesion molecule 1 (VCAM1), VCAM1 (gene 7412); assay: BSK_LPS_VCAM1: BioMAP Diversity Plus: LPS Assay for Vascular cell adhesion molecule 1 (VCAM1) Biomarker Activity (AID 2283086); settings: primary human HUVEC with PBMC; actives raise or lower the signal
In short: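 VCAM-1 quantified by ELISA in an LPS-activated co-culture of human endothelial cells and peripheral blood mononuclear cells, read 24 h post-treatment. Fitted in both directions versus DMSO; parallel SRB staining flags overt cytotoxicity.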

CD38, CD38 (gene 952) = assay: BSK_SAg_CD38: BioMAP Diversity Plus: SAg Assay for CD38 Biomarker Activity (AID 2283087); settings: primary human HUVEC with PBMC; actives raise or lower the signal
In short: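 CD38 quantified by ELISA (fluorescence) in a superantigen-activated endothelial cell–PBMC co-culture at 24 h post-dose. Activity fitted in both directions relative to DMSO; parallel SRB and Alamar Blue cytotoxicity read-outs.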

CD40, CD40 (gene 958) [17] = assay: BSK_SAg_CD40: BioMAP Diversity Plus: SAg Assay for CD40 Biomarker Activity (AID 2283088); settings: primary human HUVEC with PBMC; actives raise or lower the signal
In short: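 HUVEC plus PBMC co-culture, superantigen-activated, with CD40 read by ELISA 24 h after dosing. Curves fitted in both directions against DMSO. Overt cytotoxicity checked by parallel SRB total-protein staining.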

CD69, CD69 (gene 969) = assay: BSK_SAg_CD69: BioMAP Diversity Plus: SAg Assay for CD69 Biomarker Activity (AID 2283089); settings: primary human HUVEC with PBMC; actives raise or lower the signal;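 for AC50: cell surface CD69 protein quantified by ELISA with fluorescence detection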
In short: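 Values derive from bidirectional fitting relative to DMSO vehicle. Cells: umbilical vein endothelium plus peripheral blood mononuclear cells, treated 24 h before fluorescent ELISA for CD69.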

Measured: AC50

Sequence of Tumor necrosis factor (Homo sapiens) (P01375 whole entry, looked up): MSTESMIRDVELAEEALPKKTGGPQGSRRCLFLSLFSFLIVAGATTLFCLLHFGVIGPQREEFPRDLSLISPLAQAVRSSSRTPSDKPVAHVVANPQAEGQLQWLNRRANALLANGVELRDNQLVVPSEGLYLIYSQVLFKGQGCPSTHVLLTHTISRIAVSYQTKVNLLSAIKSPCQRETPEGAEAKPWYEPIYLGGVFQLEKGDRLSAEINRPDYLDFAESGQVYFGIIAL
Sequence of E-selectin (Homo sapiens) (P16581 whole entry, looked up): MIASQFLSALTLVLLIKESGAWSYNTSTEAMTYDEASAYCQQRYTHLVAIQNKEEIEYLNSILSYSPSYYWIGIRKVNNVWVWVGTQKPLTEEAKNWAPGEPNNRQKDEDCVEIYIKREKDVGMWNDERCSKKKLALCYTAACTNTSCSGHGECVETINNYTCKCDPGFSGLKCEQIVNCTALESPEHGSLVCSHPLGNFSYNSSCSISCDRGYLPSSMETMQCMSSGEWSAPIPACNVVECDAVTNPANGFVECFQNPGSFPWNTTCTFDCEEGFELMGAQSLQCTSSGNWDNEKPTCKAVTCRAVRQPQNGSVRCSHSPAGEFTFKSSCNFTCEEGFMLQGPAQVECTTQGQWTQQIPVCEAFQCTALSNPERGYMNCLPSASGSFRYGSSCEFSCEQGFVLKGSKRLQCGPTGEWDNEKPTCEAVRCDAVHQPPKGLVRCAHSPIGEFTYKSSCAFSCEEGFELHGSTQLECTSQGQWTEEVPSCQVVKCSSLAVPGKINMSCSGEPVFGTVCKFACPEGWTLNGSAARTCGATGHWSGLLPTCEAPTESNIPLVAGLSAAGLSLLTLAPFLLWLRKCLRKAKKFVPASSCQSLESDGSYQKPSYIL

CCOP(=O)(OCC)Oc1cc(C)nc(C(C)C)n1
active: [1] 29.8 µM | [3] 31.5 µM | [4] 30.3 µM | [5] 29.3 µM | CD40, CD40 (gene 958) [6] 14.4 µM
inactive: all other assays above

Nc1c(Cl)cc([N+](=O)[O-])cc1Cl
inactive: all assays above

CC[C@H](C)[C@H]1O[C@]2(C=C[C@@H]1C)C[C@@H]1C[C@@H](C/C=C(\C)[C@@H](O[C@H]3C[C@H](OC)[C@@H](O[C@H]4C[C@H](OC)[C@@H](NC)[C@H](C)O4)[C@H](C)O3)[C@@H](C)/C=C/C=C3\CO[C@@H]4[C@H](O)C(C)=C[C@@H](C(=O)O1)[C@]34O)O2
inactive: [12]
active: [1] 8.99 µM | [2] 10.8 µM | [3] 7.96 µM | [4] 6.21 µM | [5] 9.27 µM | CD40, CD40 (gene 958) [6] 1.86 µM | [7] 5.98 µM | [8] 5.57 µM | [9] 5.52 µM | [10] 3.68 µM | [11] 5.49 µM | [13] 4.33 µM | [14] 9.74 µM | [15] 4.56 µM | [16] 7.42 µM | CD38, CD38 (gene 952) 3.25 µM | CD40, CD40 (gene 958) [17] 3.34 µM | CD69, CD69 (gene 969) 4.17 µM

CCc1cccc(CC)c1N(COC)C(=O)CCl
active: [4] 20 µM | CD40, CD40 (gene 958) [6] 13.8 µM | [7] 33.8 µM | [9] 3.97 µM | [10] 1.06 µM | [13] 13.6 µM | [15] 1.31 µM | [16] 26.9 µM | CD38, CD38 (gene 952) 28.6 µM | CD40, CD40 (gene 958) [17] 20 µM | CD69, CD69 (gene 969) 15.4 µM
inactive: [1] | [2] | [3] | [5] | [8] | [11] | [12]

CC1(C(=O)Nc2ccc(O)c(Cl)c2Cl)CCCCC1
active: [7] 16.4 µM | [12] 5.46 µM
not listed: [14]
inactive: all other assays above

Cc1nn(-c2cc(NS(C)(=O)=O)c(Cl)cc2Cl)c(=O)n1C(F)F
not listed: [14]
inactive: all other assays above

CCCCOC(=O)[C@@H](C)Oc1ccc(Oc2ccc(C#N)cc2F)cc1
inactive: all assays above

CCOP(=O)(SC(C)CC)N1CCSC1=O (centres undefined)
not listed: [14]
inactive: all other assays above

COP(=O)(OC)C(O)C(Cl)(Cl)Cl (centres undefined)
not listed: [8] | [12] | [14]
inactive: all other assays above

CCCCN(CC)c1c([N+](=O)[O-])cc(C(F)(F)F)cc1[N+](=O)[O-]
active: [4] 22.1 µM | CD40, CD40 (gene 958) [6] 34.2 µM | [7] 20 µM | [13] 18.2 µM | [16] 26.5 µM | CD38, CD38 (gene 952) 27.9 µM | CD40, CD40 (gene 958) [17] 29.1 µM
not listed: [14]
inactive: all other assays above

Nc1nc(N)nc(NC2CC2)n1
not listed: [14]
inactive: all other assays above

CSC1=N[C@@](C)(c2ccccc2)C(=O)N1Nc1ccccc1
active: [4] 29.9 µM | [7] 10.6 µM | [8] 1.7 µM | [9] 20 µM | [11] 15.2 µM | [12] 6.96 µM | CD38, CD38 (gene 952) 14.3 µM | CD40, CD40 (gene 958) [17] 11.4 µM | CD69, CD69 (gene 969) 11.5 µM
inactive: all other assays above
